For 25 molecules, Potency and viability results are on record in PubChem BioAssay (NCATS).

Records with an inconclusive call do not appear. Values without a mark were called inactive. Activity calls are given as the source filed them. Calls follow the shape of the dose curve; as a rule, active = well fitted curve in the direction sought with a large enough effect; inconclusive = small, poorly fitted or top-dose-only effect, or another doubt; inactive = no such curve, though single readings can be large; an effect the other way counts as inactive or inconclusive.

The target in experiment [1] is Aldehyde dehydrogenase, mitochondrial (Homo sapiens) (UniProt P05091). Description: qHTS for Inhibitors of the Aldehyde Dehydrogenase Family (ALDH2) Primary screen (AID 2061308).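 Also: plate controls were vehicle for no effect and reference inhibitor for full effect; nearly all actives have a fitted effect of over 55% in size.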 Background: qHTS replaces the single test concentration by a dilution series.
The target in experiment [2] is Retinaldehyde dehydrogenase 3 (Homo sapiens) (UniProt P47895). The experiment in a line: qHTS for Inhibitors of the Aldehyde Dehydrogenase Family (ALDH1A3) Primary screen (AID 2061315). Also: potency is read from the fitted curve at half-maximal effect.
Experiment [3] is described as follows: BET inhibitor-based combinations targeting novel dependencies in MECOM-rearranged (r) AML: OCI-AML3 cell line (AID 2202232). Also: nearly all actives have a fitted effect of over 35% in size. Also: potency is read from the fitted curve at half-maximal effect. As to conditions: Potency: OCI-AML3 viability. An outline of the steps: (§1)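 A 48 hr incubation preceded viability reading by CellTiter-Glo, with 15 min room-temperature development. Dose series had 11 points; normalization used DMSO and empty wells; AUC was computed and mean-centered per line as Z-AUC.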

The nature of experiment [4]: BET inhibitor-based combinations targeting novel dependencies in MECOM-rearranged (r) AML: MV-4-11 cell line (AID 2202233). Also: potency is read from the fitted curve at half-maximal effect; nearly all actives have a fitted effect of over 45% in size. An outline of the steps:
(§2)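 Each compound is tested in an 11-point concentration series against 500 seeded cells/well for 48 hr. The luminescent viability signal is normalized to DMSO and blank wells, then reduced to AUC and a cell-line-centred Z-AUC.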

A short description of experiment [5]: BET inhibitor-based combinations targeting novel dependencies in MECOM-rearranged (r) AML: HNT-34 cell line (AID 2202234). Also: nearly all actives have a fitted effect of over 35% in size. Also: potency is read from the fitted curve at half-maximal effect. An outline of the steps: as §2
The nature of experiment [6]: BET inhibitor-based combinations targeting novel dependencies in MECOM-rearranged (r) AML: UCSD-AML1 cell line (AID 2202235). Also: nearly all actives have a fitted effect of over 40% in size. Also: potency is read from the fitted curve at half-maximal effect. A digest of the protocol: as §2
Experiment [7] can be described thus: BET inhibitor-based combinations targeting novel dependencies in MECOM-rearranged (r) AML: AML-194 cell line (AID 2202237; also: nearly all actives have a fitted effect of over 40% in size; also: potency is read from the fitted curve at half-maximal effect). A digest of the protocol:
as §1

A short description of experiment [8]: BET inhibitor-based combinations targeting novel dependencies in MECOM-rearranged (r) AML: SET-2 cell line (AID 2202231).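 Also: plate controls were DMSO treated cells for no effect and wells without cells for full effect; nearly all actives have a fitted effect of over 35% in size.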 The settings on record: SET-2 AML cells viability, CellTiter-Glo luminescence, 48 h; viability: active compounds read low, series mostly up to about 46 µM. An outline of the steps: as §1
Experiment [9] is described as follows: BET inhibitor-based combinations targeting novel dependencies in MECOM-rearranged (r) AML: AML-191 cell line (AID 2202236; also: nearly all actives have a fitted effect of over 35% in size; also: potency is read from the fitted curve at half-maximal effect). An outline of the steps:
as §1

The target of experiment [10] is Retinaldehyde dehydrogenase 3 (Homo sapiens) (UniProt P47895). Description: qHTS for Inhibitors of the Aldehyde Dehydrogenase Family (ALDH1A3) Confirmatory screens (AID 2061311). Also: potency is read from the fitted curve at half-maximal effect; nearly all actives have a fitted effect of over 60% in size.
In experiment [11] the target is Retinal dehydrogenase 2 (Homo sapiens) (UniProt O94788). The experiment in a line: qHTS for Inhibitors of the Aldehyde Dehydrogenase Family (ALDH1A2) Confirmation screens (AID 2061314). Also: potency is read from the fitted curve at half-maximal effect; nearly all actives have a fitted effect of over 65% in size.
Experiment [12] deals with Aldehyde dehydrogenase 1A1 (Homo sapiens) (UniProt P00352). Description: qHTS for Inhibitors of the Aldehyde Dehydrogenase Family (ALDH1A1) Confirmatory screens (AID 2061316). Also: nearly all actives have a fitted effect of over 65% in size. Also: potency is read from the fitted curve at half-maximal effect.

As to `COc1cc(Oc2ccnc3cc(OC)c(OC)cc23)ccc1NC(=O)NC(C)c1nccs1` (stereo not drawn), the Potency result in experiment [1], in experiment [2] and in experiment [6] was “inactive” throughout. For the same molecule, the Potency in [3] was 10.5 µM (active); in [4], 11.8 µM (active); in experiment [5], 13.2 µM (active); in experiment [7], 13.2 µM (active).

As usually defined, the viability is a read-out of living cells in per cent, often relative to untreated cells. `O=C(O)C1=CO[C@@H](O[C@@H]2O[C@H](CO)[C@@H](O)[C@H](O)[C@H]2O)[C@@H]2C(CO)=CC[C@H]12`: the Potency result in [1], in experiment [2], in [5], in experiment [6], in experiment [9] and in experiment [7] was “inactive” throughout. Also, the viability in experiment [8] is 118%.

`COc1ccc(Cl)c(Nc2nc3ccccc3nc2NS(=O)(=O)c2cccc(NC(=O)C(C)(C)N)c2)c1`: the Potency result in [1] and in experiment [2] was “inactive” throughout. In addition, the viability in experiment [8] is 103%. Also, the Potency was 7.42 µM (active) in [4], 16.6 µM (active) in [9] and 20.9 µM (active) in [7].

`COc1cc2ncnc(Nc3ccc(O)c(Br)c3)c2cc1OC`: the Potency entry in experiment [1] and in experiment [2] was “inactive” each time. For the same molecule, the Potency in [4] is 1.48 µM (active); in experiment [5], 5.25 µM (active).

For `CNCc1ccc(-c2cc(-c3nc(-c4ccc(S(=O)(=O)C(C)C)cc4)cnc3N)on2)cc1`, the Potency result in experiment [1], in [2] and in experiment [3] was “inactive” throughout. The Potency in experiment [6] was 0.742 µM (active).

Take `Cc1nnc(C[C@@H]2C=C(c3ccc(Cl)cc3)c3ccccc3-n3c(C)nnc32)o1`: the Potency result in experiment [1] and in experiment [2] was “inactive” throughout. The Potency in experiment [3] is 0.332 µM (active); in [4] it was 0.235 µM (active); in experiment [6], 2.09 µM (active); in experiment [9], 3.32 µM (active); in [7], 5.25 µM (active).

In the case of `O=C(NCc1ccccc1)c1csc(Nc2ccncn2)n1`, the Potency entry in experiment [1] and in experiment [2] was “inactive” throughout. In addition, the Potency in [3] is 10.5 µM (active); in [4] it was 9.34 µM (active); in experiment [5], 10.5 µM (active); in experiment [6], 18.6 µM (active); in experiment [9], 18.6 µM (active); in experiment [7], 18.6 µM (active).

For the molecule `C[C@H]1[C@@H](OC(=O)CCC(=O)O)O[C@@H]2O[C@@]3(C)CC[C@@H]4[C@H](C)CC[C@@H]1[C@@]24OO3`, the Potency entry in experiment [1] and in [2] was “inactive” throughout. Also, the Potency in [3] is 4.17 µM (active); in [4], 1.66 µM (active); in experiment [5] it was 2.95 µM (active); in experiment [6] it was 8.33 µM (active); in experiment [9] it was 5.25 µM (active); in experiment [7], 9.34 µM (active).

`Cn1c(NC[C@@H](N)Cc2ccccc2)nc(-c2ccncc2)c(-c2ccc3ccccc3c2)c1=O`: the Potency result in experiment [1] and in experiment [2] was “inactive” each time. Also, the Potency was 20.9 µM (active) in experiment [3], 20.9 µM (active) in experiment [4], 26.3 µM (active) in [5] and 26.3 µM (active) in [7].

For the molecule `Cc1onc(-c2ccc(F)cc2)c1COc1ccc(C(=O)N2CCS(=O)(=O)CC2)cn1`, the Potency result in [1], in experiment [2], in [3], in experiment [5], in experiment [6] and in [9] was “inactive” throughout. In addition, the Potency entry in [7] was “inactive”.

As for `O=C(C1CC1)N1CC[C@@H](Cn2c(-c3ccc(-c4ccc5occc5c4)cc3)nc3cnccc32)C1`, the Potency entry in experiment [1] and in experiment [2] was “inactive” in each case. In addition, the Potency was 10.5 µM (active) in experiment [3], 20.9 µM (active) in experiment [4] and 26.3 µM (active) in experiment [5].

Consider `C[C@@H]1CC(=O)Nc2cccc(-c3cnn(C(C)(C)C)c3)c2N1`, for which the Potency entry in experiment [1] and in experiment [2] was “inactive” each time. Moreover, the Potency in [3] was 18.6 µM (active); in experiment [4], 16.6 µM (active); in experiment [6] it was 14.8 µM (active); in experiment [9], 16.6 µM (active).

Regarding `C=CC(=O)N1CCC[C@@H](n2nc(-c3ccc(Oc4ccccc4)cc3)c3c(N)ncnc32)C1`, the Potency result in experiment [1], in experiment [2] and in experiment [3] was “inactive” throughout. Moreover, the Potency in [4] is 2.95 µM (active); in [5] it was 5.9 µM (active).

Turning to `COc1ncc(Nc2ncc([C@H](C)N3CCN(S(C)(=O)=O)CC3)cc2-c2nc(C)nc(N)n2)cc1F`, the Potency result in experiment [1] and in experiment [2] was “inactive” throughout. Besides, the Potency in [3] is 0.0468 µM (active); in [4] it was 0.0417 µM (active); in experiment [6] it was 0.296 µM (active).

As for `Cc1ccc(NC(=O)c2ccc(CN3CC[C@H](N(C)C)C3)c(C(F)(F)F)c2)cc1Nc1nccc(-c2cncnc2)n1`, the Potency result in experiment [1] and in experiment [2] was “inactive” throughout. Moreover, the Potency in [3] is 2.04 µM (active); in [4] it was 8.11 µM (active); in experiment [5], 0.0407 µM (active); in experiment [7], 14.4 µM (active).

Regarding `O=C1NC(=O)/C(=C/c2cccc(C(F)(F)F)c2)S1`, the Potency entry in experiment [1], in experiment [2], in experiment [3], in experiment [9] and in [7] was “inactive” throughout.

With `CC(=O)O[C@H]1C(=O)[C@@]2(C)C([C@H](OC(=O)c3ccccc3)[C@]3(O)C[C@H](OC(=O)[C@H](O)[C@@H](NC(=O)c4ccccc4)c4ccccc4)C(C)=C1C3(C)C)[C@]1(OC(C)=O)CO[C@@H]1C[C@@H]2O` (stereo partly drawn), the Potency result in experiment [1] and in experiment [2] was “inactive” each time. Moreover, the Potency was 0.0059 µM (active) in [3], 0.0042 µM (active) in experiment [5] and 0.0209 µM (active) in experiment [9].

With `C[C@H](CN(C)C)Oc1nc(Nc2cc3cccc(Cl)c3cn2)cnc1C#N`, the Potency result in experiment [1] and in experiment [2] was “inactive” in each case. In addition, the Potency in experiment [3] is 4.68 µM (active); in experiment [4] it was 1.86 µM (active).

`CN1CC[C@@H](c2c(O)cc(O)c3c(=O)cc(-c4ccc(C(F)(F)F)cc4Cl)oc23)[C@@H]1CO`: the Potency result in experiment [1] and in [2] was “inactive” each time. Besides, the Potency in experiment [4] was 20.9 µM (active).

For the molecule `CC(=O)Nc1sc2c(c1-c1cccc3[nH]ncc13)CCNC2`, the results for the Potency in [10], in experiment [11] and in [12] were 12.7 µM (active), 10.1 µM (active) and 11.3 µM (active), respectively.

`O=S1(=O)Nc2c(ccc3cccnc23)-c2ccccc21`: the Potency in [10] was 8.96 µM (active); in experiment [11], 12.7 µM (active). Further, the Potency entry in experiment [12] was “inactive”.

Turning to `Cc1c(C(=O)OC[C@H]2CCCO2)[nH]c2c1C(=O)CC(c1ccco1)C2` (stereo partly drawn), the Potency is 12.7 µM (active) in [10], 4 µM (active) in experiment [11] and 1.42 µM (active) in experiment [12]. In addition, in experiment [2], the Potency result is “inactive”.

Take `Oc1ccc(Nc2ccccc2F)c2cccnc12`: the Potency was 7.98 µM (active) in experiment [10] and 1.26 µM (active) in experiment [2]. For the same molecule, the Potency entry in [12] was “inactive”.

With `FC(F)(F)c1ccccc1-c1nc(NCc2ccc(-c3ccccc3)cc2)c2ccccc2n1`, the Potency in [10] is 3.57 µM (active). Moreover, the Potency result in experiment [2] and in experiment [12] was “inactive” each time.

As for `Cc1cc(C)nc(NC(=S)N2CCN(c3ccc4nccn4c3)CC2)c1`, the Potency in experiment [10] is 10.1 µM (active); in experiment [11] it was 14.2 µM (active); in experiment [12], 7.12 µM (active). In addition, the Potency entry in experiment [2] is “inactive”.
